Our source for the relative growth values is the supplement of paper PMC9446081.

Each structure is given as a SMILES string. The whole screen tested about 39,000 compounds, of which about 220 (0.56%) showed activity. Shown is part of a subset that was picked to be rich in actives. Values without a mark were called inactive.
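Also: Wild-type cells incubated without shaking, value is the mean of two biological replicates.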

The test system of the assay is Escherichia coli K-12 BW25113. The assay can be described thus: relative growth (OD600 normalised to plate interquartile mean) (fraction); higher = less growth inhibition, active = 0.2 or less. The note with it: 50 µM; LB; incubation time: overnight (16-24 h).
Consider `CC1COc2c(N3CCN(C)CC3)c(F)cc3c(=O)c(C(=O)O)cn1c23` (stereo not drawn), for which the relative growth is 0.0447 (active). Consider `Cc1ccc(S(=O)(=O)N(C)C[C@H]2Oc3ccc(NS(=O)(=O)c4ccccc4)cc3CC(=O)N([C@@H](C)CO)C[C@H]2C)cc1`, for which the relative growth was 0.993. As for `COc1ccc(S(=O)(=O)Nc2ccc3c(c2)C(=O)N([C@@H](C)CO)C[C@H](C)[C@@H](CN(C)S(=O)(=O)c2cn(C)cn2)OCCCC[C@H](C)O3)cc1`, the relative growth was 0.994.

Consider `C[C@H](CO)N1C[C@H](C)[C@@H](CN(C)Cc2ccc(Oc3ccccc3)cc2)Oc2c(NC(=O)Nc3ccc(C(F)(F)F)cc3)cccc2C1=O`, for which the relative growth was 0.795.

Take `Cc1noc(C)c1NC(=O)Nc1ccc2c(c1)C(=O)N([C@@H](C)CO)C[C@@H](C)[C@@H](CN(C)S(=O)(=O)c1ccccc1)OCCCC[C@H](C)O2`: the relative growth was 0.998. Turning to `CC[C@@H](C)[C@H]1O[C@@]2(CC[C@@H]1C)C[C@H]1C[C@@H](CC=C(C)[C@@H](O[C@H]3C[C@@H](OC)[C@@H](O[C@H]4C[C@@H](OC)[C@@H](O)[C@@H](C)O4)[C@@H](C)O3)[C@@H](C)C=CC=C3CO[C@H]4[C@@H](O)C(C)=C[C@@H](C(=O)O1)[C@]34O)O2.CO[C@H]1C[C@@H](O[C@@H]2[C@@H](OC)C[C@@H](O[C@@H]3C(C)=CC[C@@H]4C[C@@H](C[C@@]5(CC[C@@H](C)[C@H](C(C)C)O5)O4)OC(=O)[C@@H]4C=C(C)[C@H](O)[C@@H]5OCC(=CC=C[C@@H]3C)[C@@]45O)O[C@@H]2C)O[C@@H](C)[C@@H]1O`, the relative growth was 1. For `CC1CCc2c(N3CCC(O)CC3)c(F)cc3c(=O)c(C(=O)O)cn1c23` (stereo not drawn) the value was 0.0484 (active). `CC(C)NC(=O)N[C@@H]1CC[C@@H](CCN)O[C@H]1CO`: the relative growth is 0.989. Turning to `O=C(O)c1cn(C2CC2)c2cc(N3CCNCC3)c(F)cc2c1=O`, the relative growth was 0.0478 (active). Take `COC(=O)c1c(C)cc(OC(=O)c2c(C)cc(O)c(C=O)c2O)c(C)c1O`: the relative growth is 0.867. On to `O=c1[nH]c(=O)n([C@@H]2C[C@@H](O)[C@@H](CO)O2)cc1F`, for which the relative growth was 0.0303 (active). For `COc1ccccc1CNC(=O)C[C@@H]1C[C@@H]2c3cc(NC(=O)NC4CCCC4)ccc3O[C@@H]2[C@H](CO)O1`, the relative growth is 0.983.

Take `CC1(C)SC2C(NC(=O)C(NC(=O)N3CCNC3=O)c3ccccc3)C(=O)N2C1C(=O)[O-].[Na+]` (stereo not drawn): the relative growth is 0.263. As for `C[C@@H]1CCCCO[C@@H](CN(C)C(=O)CCC(F)(F)F)[C@H](C)CN([C@H](C)CO)C(=O)c2cc(NS(=O)(=O)c3ccccc3)ccc2O1`, the relative growth is 0.994.

As to `c1ccc(-c2ccnc(-c3cc(-c4ccccc4)ccn3)c2)cc1`, the relative growth is 0.99.

On to `CO[C@H]1CN(C)C(=O)c2ccc(NS(C)(=O)=O)cc2OC[C@H](C)N(C(=O)C2CCCCC2)C[C@@H]1C`, for which the relative growth was 0.962. Consider `NC[C@H]1O[C@H](O[C@@H]2[C@H](O)[C@@H](O[C@H]3O[C@H](CO)[C@@H](O)[C@H](N)[C@H]3O)[C@H](N)C[C@@H]2N)[C@H](O)[C@@H](O)[C@@H]1O`, for which the relative growth was 0.983.

Take `C[C@@H]1CN([C@H](C)CO)S(=O)(=O)c2ccc(-c3cccc(C#N)c3)cc2O[C@@H]1CN(C)C(=O)c1cccnc1`: the relative growth is 1.01.
